Out of some 48,000 compounds screened, about 13,000 (27%) showed an effect of 50% or more. The list shows a part of the results.
Tested on: Wolbachia pipientis
Assay: Anti-Wolbachia Cell-Based Screen
Assay type: functional
Set-up: scale not given: in the data most compounds retested in dose-response had high values
Conditions: 5 µM

Row | SMILES | Percent Effect
1 | O=C(c1scc2c1OCCO2)N1CCOC(CCc2ccccc2)C1 (centres undefined) | -26.43%
2 | CCC(=O)NCc1cc(Br)c(OC)c(OC)c1 | -2.986%
3 | O=C(NCc1ccco1)Nc1ccc2nc(N3CCOCC3)oc2c1 | -0.2531%
4 | Cn1ccc2c(-c3cc(N4CCCCC4)ncn3)ccnc21 | 102.2%
5 | CCOc1ccc(NS(=O)(=O)c2cc(C)c(C(=O)O)s2)cc1F | -1.908%
6 | Cc1ccc(C#N)c(N2CCCC(c3nccn3Cc3cscn3)C2)n1 (centres undefined) | 8.413%
7 | CS(=O)(=O)Cc1nc(CNc2c(F)cc(F)cc2F)cs1 | 22.22%
8 | CC(=O)c1c(C)nn(CC(=O)N2Cc3cnc(CC(C)C)nc3C2)c1C | -0.1145%
9 | COCCC(=O)N1CCC2(CCN(Cc3cccc(F)c3)C2)C1 (centres undefined) | 0.08604%
10 | CN(C(=O)COCc1ccccc1)C1CCN(CC2CCOC2)CC1 (centres undefined) | -14.42%
11 | Cc1oc2nc[nH]c(=O)c2c1C(=O)N1CCCC(n2cccn2)C1 (centres undefined) | -6.627%
12 | CCc1ncc(CN2CCCN(CC3CC3)C(C(C)C)C2)cn1 (centres undefined) | -1.309%
13 | CCNC(=O)C1CCN(c2cc(-c3ccccc3)nc3cc(C)nn23)C1 (centres undefined) | -12.78%
14 | CC(C#N)CSc1ccccc1NCC(=O)Nc1ccc(F)cc1 (centres undefined) | -2.506%
15 | Cn1c(=O)c2sccc2n(CC(=O)Nc2cccc(Cl)c2)c1=O | 134.9%
16 | O=C(CCOCc1ccccc1)N1CCCC1c1noc(C2CC2)n1 (centres undefined) | 14.67%
17 | CC(=O)NC1CCN(c2nc(N(C)C)nc3c2CCCC3)CC1 | 10.24%
18 | CC1=C[C@@H](CC#N)[C@H](C(C)C)C[C@H]1CC(=O)N1CCN(CCO)CC1 | 2.953%
19 | CN1CC(C(=O)NCCOc2ccc3c(c2)OCO3)CC1=O (centres undefined) | 106.4%
20 | Cc1nc(CN2CCC(C(=O)N(C)C3CCC(C)CC3)CC2)cs1 (centres undefined) | -8.684%
21 | Cc1cc(C[C@@H]2CCC[C@H]2NCc2ccc(C(F)(F)F)cc2)on1.O=C(O)CC(O)(CC(=O)O)C(=O)O | 113.9%
22 | COc1ccnc(N(C)Cc2csc(C)n2)n1 | -11.41%

Row | SMILES | Percent Effect
23 | Cc1cc(C)nc(CN(C)C(=O)C(c2cccnc2)N2CCCC2)c1 (centres undefined) | 24.45%
24 | CCS(=O)(=O)N1CCc2ccc(NC(=O)Nc3ccc(F)cc3F)cc21 | 3.435%
25 | CCc1nnc(CN2CCC3(CC2)Nc2ccccc2NC3=O)o1 | 8.139%
26 | CC1N(C)C(=O)COC12CCN(Cc1nccs1)CC2.O=C(O)C(F)(F)F (centres undefined) | 126.1%
27 | CN(C)C(=O)c1cnn2c1OCCC2 | 85.82%
28 | Cc1cc(NC(=O)CN2CCn3c(nnc3-c3ccccc3)C2)no1 | 6.417%
29 | CC(C)n1cc(CN2CCCN(C(=O)c3nccnc3N)CC2)cn1 | -14.33%
30 | COCCNC(=O)CN1CCN(c2nc(C)cs2)C(C)C1 (centres undefined) | 5.094%
31 | CN(C)C1CCN(C(=O)NCc2ccc(Cn3cncn3)cc2)CC1 | -7.697%
32 | O=C(NCc1nnc2n1CCCCC2)N1CCc2sccc2C1 | 8.039%
33 | CC(=O)N1CCN(C(=O)CNc2ccc3sccc3c2)CC1 | -10.18%
34 | Cc1nn(C)c(C)c1OCC(=O)NCC(O)Cc1ccccc1 (centres undefined) | -7.018%
35 | Cc1ccc(C(C)(O)CNC(=O)c2sccc2OC(F)F)o1 (centres undefined) | -15.69%
36 | O=C(Nc1ccccc1)N1C[C@H]2C[C@H](C(=O)N3CCOCC3)[C@@H](C1)O2 | 114.8%
37 | CCOCC(=O)N1CC[C@H]2OCC[C@@]2(COc2ncccc2F)C1.O=C(O)C(F)(F)F | -3.289%
38 | O=C1COC[C@H]([C@H](O)c2ccc(NC(=O)c3cccnc3)cc2)N1 | -8.221%
39 | CN(Cc1cc(Br)cn1C)C(=O)c1ccsc1 | -18.58%
40 | COc1ccc(C(CO)NC(=O)Nc2cccc(F)c2)cc1 (centres undefined) | -21.51%
41 | Cc1cnn(CCNCC(=O)Nc2ccc(Br)cn2)c1 | -4.986%
42 | Cc1cc2ccccc2n1CCC(=O)N1CCCC(O)(CN(C)C)CC1 (centres undefined) | -7.968%
43 | CO[C@H]1CN(C(=O)c2ccc(-c3ccccc3)[nH]2)CC[C@H]1N | 104.8%
44 | Cc1cc2n(n1)CC(CNC1CCN(c3ccc(F)cc3)CC1)CN2 (centres undefined) | 8.147%

Row | SMILES | Percent Effect
45 | CCc1nc2ccccc2c(=O)n1CC1(O)CCN(C(=O)COC)CC1.Cl | 76.81%
46 | CCNC(=O)NCC(CC)(OC)c1ccccc1 (centres undefined) | 2.354%
47 | Cc1cc(N(Cc2cccnc2)C2CC2)n2nc(C(F)(F)F)nc2n1 | 19.73%
48 | O=S(=O)(NCC1CCN(c2cnccn2)CC1)c1ccc(F)c(Cl)c1 | 114.1%
49 | CCC(NCc1ncc[nH]1)c1nc(C(F)(F)F)cs1 (centres undefined) | -16.74%
50 | CCN1CCCC(C)(C(=O)NCc2nnnn2-c2ccccc2)C1 (centres undefined) | 65.9%
51 | CCCN1CCCn2c(nc(CNC(=O)c3ccsc3)cc2=O)C1.O=C(O)C(F)(F)F | -11.31%
52 | O=C(N1CCCCC1)N1CCCC1c1nnc2n1CCNC2 (centres undefined) | 113%
53 | CC(C)OCc1nn(C)c2c1CCN(Cc1ccco1)C2.O=C(O)C(F)(F)F | -9.352%
54 | O=C(COc1ccc(Cl)cc1)N1CCN(c2cnccn2)CC1 | 138.2%
55 | Cc1cc(C)n(-c2ccc(C(=O)N3CCCC3c3cnn(C)c3)cc2)n1 (centres undefined) | -0.5529%
56 | CC(C)(C)OC(=O)N1CCCc2ccc(NCc3ccon3)cc21 | -9.372%
57 | O=C(c1cccnc1SC/C=C/c1ccccc1)N1CC[C@H](O)C1 | 8.97%
58 | Cc1nc(O)cc(CN2C[C@H](NC(=O)C3CCCC3)[C@@H](C3CC3)C2)n1 | 0%
59 | COc1cccc2c1OCC(NCc1cnn(-c3ccccc3F)c1)C2 (centres undefined) | -11.75%
60 | CNC(=O)[C@@H]1C[C@H]2CN(Cc3ccc(C)s3)C[C@H]2N1C(C)=O.O=C(O)C(F)(F)F.O=C(O)C(F)(F)F | 111.1%
61 | N#Cc1ccccc1C(=O)N1C[C@H](CO)C[C@H](CN2CCCC2)C1 | 4.936%
62 | CN1CC2(CCN(S(=O)(=O)C3CC3)CC2)c2ccccc21.O=C(O)C(F)(F)F | -12.74%
63 | FC(F)(F)c1[nH]nc2c1CN(Cc1ccccc1)CC2 | -6.07%
64 | CN(Cc1cccs1)C1CCC[C@@H]2CN(C(=O)c3cccn3C)C[C@H]12 (some centres undefined) | 17.98%
